Source: PubChem BioAssay
TWEAK-Fn14 inh – TWEAK-Fn14 signaling inhibition | TWEAK-stimulated Fn14 reporter cells, luciferase luminescence, 8 h | inhibition, % at 10 µM | 360,000 tested, 2% active; in the data active = inhibition above about 50%
HSP90 refold inh – blocks HSP90-mediated luciferase refolding in reticulocyte lysate; Rabbit reticulocyte lysate, luciferase refolding luminescence, 3 h; inhibition, % at 5.6 µM; 290,000 tested, 0.91% active;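 active = inhibition above the screen-wide mean plus 3 SD, computed separately per campaign, cut at about 16% in these data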;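 note: 0% = DMSO wells and 100% = 60 µM geldanamycin wells; inhibitors lower the luminescence because luciferase stays unfolded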
TROY NFkB inh – inhibitors of TROY-dependent NF-kB signaling; Q293 LMP1-TROYcd NF-kB luciferase reporter, 4 h; inhibition, % at 10 µM; 360,000 tested, 0.98% active; AID 1347056;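 active = compounds whose plate-normalised and pattern-corrected inhibition of the luciferase reporter signal at the single screening dose is 50% or more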
LGR2 antag – inhibitors of bursicon-induced Drosophila LGR2 receptor cAMP signaling; HEK293 LGR2, CRE-luciferase, bursicon-stimulated, 4 h; inhibition, % at 9.99 µM; 380,000 tested, 0.35% active;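 active = drop in luminescence signal, shown as inhibition above about 50% in the replicate tests, limit read from the data, passing the limit was not always enough; inconclusive = probably only some replicates passing the limit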;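 note: agonist challenge used bursicon conditioned medium at about half maximal strength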
* marks the source's active call; other numbers are inactive results. Most compounds without a hit are left out; they make up all but 2.2% or so of the library.

`CCOC(=O)C1CCN(CC(=O)Nc2c(C(=O)OC)[nH]c3ccc(Cl)cc23)CC1` gave TWEAK-Fn14 inh 64.0*, HSP90 refold inh 1.0 and TROY NFkB inh 47.5.
CCOc1ccccc1CNC(=O)C1CCN(C(=O)c2sccc2-n2cccc2)CC1 was read as TWEAK-Fn14 inh 64.0*, HSP90 refold inh -2.2, TROY NFkB inh 25.7 and LGR2 antag 0.5.
Cc1nnc(NC(=O)C2CCN(S(=O)(=O)c3cc([N+](=O)[O-])ccc3Cl)CC2)o1 was read as TWEAK-Fn14 inh -10.5, TROY NFkB inh 11.0 and LGR2 antag 5.8.
For CCN(CC)CCC(=O)N1C/C(=C/c2ccccc2)C(=O)/C(=C\c2ccccc2)C1 the results were TWEAK-Fn14 inh 106.8*, TROY NFkB inh 62.7* and LGR2 antag 92.2*.
O=C(NCCN1CCOCC1)c1ccc(Cl)c(S(=O)(=O)N2CCCC2)c1 was read as TWEAK-Fn14 inh 26.8, HSP90 refold inh -1.5, TROY NFkB inh 8.8 and LGR2 antag 8.0.
`Cc1nn(-c2ccccc2)c(C)c1/C=N/NC(=O)c1cc(-c2ccc(Cl)s2)[nH]n1` gave TWEAK-Fn14 inh 58.8*, HSP90 refold inh 1.1 and TROY NFkB inh 12.6.
`CCOC(=O)c1ccc(-c2ccc(/C=N/NC(=O)CN(c3ccccc3Cl)S(C)(=O)=O)o2)cc1` gave TWEAK-Fn14 inh 70.9*, HSP90 refold inh 1.2, TROY NFkB inh 19.9 and LGR2 antag -54.4.
`COc1ccc(/C=C/C(=O)Nc2sc3c(c2C(=O)NCc2cccnc2)CCCC3)cc1` gave TWEAK-Fn14 inh 52.6*, HSP90 refold inh -1.5, TROY NFkB inh 5.6 and LGR2 antag -12.6.
`O=C(C[C@H]1C[C@@H]2c3cc(NC(=O)CC4CC4)ccc3O[C@@H]2[C@H](CO)O1)NCc1ccccc1F` gave LGR2 antag 0.0.
For CCC(=O)Nc1ccc2c(c1)C(=O)N(C)[C@H]1CC[C@@H](CC(=O)NCC3CCCCC3)O[C@@H]1CO2 the results were LGR2 antag -14.3.
`CC(=O)C(=Cc1cccc(C#N)c1)C(=O)c1ccccc1` gave TWEAK-Fn14 inh 77.1*, TROY NFkB inh -11.9 and LGR2 antag 47.2.
CCCCNc1c(-c2ccc(OC)c(Sc3ccc(OC)cc3)c2)nc2cnccn12 was read as TWEAK-Fn14 inh 12.5, TROY NFkB inh -13.5 and LGR2 antag -13.9.
CCc1cc(-c2[nH]ncc2-c2ccc(OC)cc2)c(O)cc1O was read as TWEAK-Fn14 inh 64.0*, HSP90 refold inh 0.7, TROY NFkB inh 48.8 and LGR2 antag 36.1.
For COc1ccc2c(c1)CCc1cc(C(=O)N3CCN(c4ccc(N5CCOCC5)nn4)CC3)sc1-2 the results were TWEAK-Fn14 inh 44.9, HSP90 refold inh -4.4 and TROY NFkB inh 56.1*.
`O=C1/C(=C\c2ccccc2)CCC/C1=C/c1ccccc1` gave TWEAK-Fn14 inh 13.4, TROY NFkB inh -14.6 and LGR2 antag -42.9.
For Cc1ccc2nc(-c3ccc(NC(=O)C(C)Sc4nncs4)cc3)sc2c1 (stereo not drawn) the results were TWEAK-Fn14 inh 88.8*, TROY NFkB inh 72.9* and LGR2 antag 58.4*.
Screening NNC(=O)c1ccc(N2CCc3ccccc32)c([N+](=O)[O-])c1 returned TWEAK-Fn14 inh -10.7, HSP90 refold inh 4.7, TROY NFkB inh 8.5 and LGR2 antag 14.1.
COc1ccc(S(=O)(=O)N(C)C[C@@H]2Oc3c(NC(=O)Nc4cccc5ccccc45)cccc3C(=O)N([C@@H](C)CO)C[C@@H]2C)cc1 was read as LGR2 antag -6.0.
`C[C@@H]1CN([C@H](C)CO)C(=O)c2cccc(NS(=O)(=O)c3ccc(Cl)cc3)c2O[C@H]1CN(C)C(=O)Nc1cccc2ccccc12` gave LGR2 antag 15.4.
For COc1ccc2c(C#CCCO)c(-c3ccc(S(C)(=O)=O)cc3)sc2c1 the results were TWEAK-Fn14 inh -27.2, TROY NFkB inh -43.5 and LGR2 antag 0.2.
Screening Cc1cc[n+](CC(=O)c2cc3ccccc3oc2=O)cc1 returned TWEAK-Fn14 inh 40.2, HSP90 refold inh 0.6, TROY NFkB inh 52.4* and LGR2 antag 8.2.
For O=[N+]([O-])c1cccnc1N1CCC(c2cc(-c3ccc(Cl)cc3Cl)n[nH]2)CC1 the results were TWEAK-Fn14 inh -6.0, HSP90 refold inh 9.3 and TROY NFkB inh 14.9.
Screening COC(=O)CC1CC2(C(=O)OC)c3[nH]c4ccccc4c3CCN2C1=O (stereo not drawn) returned TWEAK-Fn14 inh 16.0, TROY NFkB inh 10.2 and LGR2 antag 1.5.
